Data from PubChem BioAssay AID2221 (Broad Institute, 2009).
About 2,200 (0.76%) of roughly 290,000 compounds were called active. The full list was thinned out, with actives kept by preference. Values without a mark were called inactive. Rule as the data show it: active = inhibition above about 30%; inconclusive = no clear call, values can overlap the other calls; inactive = below that.

Target: Protein RecA (Mycobacterium tuberculosis (strain ATCC 25618 / H37Rv)) (UniProt P9WHJ3)
Assay: Mtb RecA intein splicing inhibitors, primary screen, biochemical, fluorescence, HTS (AID 2221);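 also: 0% = vehicle wells and 100% = reference inhibitor control wells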
Conditions: cell-free RecA intein splicing, hits give high values, concentration not given here

Sequence of Protein RecA (Mycobacterium tuberculosis (strain ATCC 25618 / H37Rv)) (P9WHJ3 whole entry, looked up): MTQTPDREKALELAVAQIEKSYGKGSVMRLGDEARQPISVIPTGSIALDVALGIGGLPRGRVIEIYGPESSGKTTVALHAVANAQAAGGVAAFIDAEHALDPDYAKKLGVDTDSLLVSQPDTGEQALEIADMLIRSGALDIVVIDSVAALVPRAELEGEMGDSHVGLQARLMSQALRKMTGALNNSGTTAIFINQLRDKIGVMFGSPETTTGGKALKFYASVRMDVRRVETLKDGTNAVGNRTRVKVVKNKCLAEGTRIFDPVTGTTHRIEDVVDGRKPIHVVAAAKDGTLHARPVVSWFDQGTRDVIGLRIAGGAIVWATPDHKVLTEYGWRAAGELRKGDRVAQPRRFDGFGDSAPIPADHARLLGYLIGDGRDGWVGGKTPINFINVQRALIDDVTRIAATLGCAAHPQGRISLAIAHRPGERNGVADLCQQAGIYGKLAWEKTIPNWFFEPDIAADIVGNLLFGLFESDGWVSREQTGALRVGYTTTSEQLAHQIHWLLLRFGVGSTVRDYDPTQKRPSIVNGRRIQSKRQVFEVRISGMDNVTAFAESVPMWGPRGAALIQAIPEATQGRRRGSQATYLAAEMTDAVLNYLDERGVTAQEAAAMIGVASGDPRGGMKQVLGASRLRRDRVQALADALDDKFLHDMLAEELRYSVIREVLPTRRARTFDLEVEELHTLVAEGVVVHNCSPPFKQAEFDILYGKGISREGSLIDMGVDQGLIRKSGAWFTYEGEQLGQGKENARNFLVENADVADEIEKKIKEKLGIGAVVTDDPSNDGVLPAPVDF

Row | Compound | inhibition
1 | O=C(Nc1ncccc1O)c1ccc(S(=O)(=O)N2CCCCCC2)cc1 | -0.935%
2 | CC(C)C(C)NC(=O)COc1nc2ccccc2nc1N(C)C1CCCCC1 (stereo not given) | -2.05%
3 | O=C(c1cccnc1)N1CCN(S(=O)(=O)c2cccs2)CC1 | -1.81%
4 | COC(=O)C1=C(C)OC(N)=C(C#N)C1c1cc(OC)ccc1OC (stereo not given) | -1.82%
5 | CCN(CC)CCNC(=O)c1sc2ncn(CC(=O)Nc3ccc(C)c(Cl)c3)c(=O)c2c1C | -0.641%
6 | CCc1ccc2c(c1)cc(CN(C(=S)Nc1ccccc1Cl)C1CC1)c1nnnn12 | -0.332%
7 | N#Cc1c(N2CCCCC2)nc(N)c2c(N)nc(SCC(=O)O)cc12 | 61.1% (active)
8 | CCOC(=O)C1Cn2c(nc3c(c2=O)C(C)(CC)Cc2ccccc2-3)S1 (stereo not given) | -3.72%
9 | COc1ccccc1NC(=O)/C=C/C(=O)O | -1.49%
10 | Cc1oc2c(c1C(=O)N1CCOCC1)C(=O)c1ccccc1C2=O | 86% (active)
11 | COc1ccc(COC(=O)NC(C(=O)O)c2ccccc2)cc1 (stereo not given) | -3.65%
12 | CC1=NN(Cc2ccccc2)C(=O)/C1=C/c1ccc(N(C)C)cc1 | 42.9% (active)
13 | O=C(Nc1ccccc1Cl)Nc1cccc2cccnc12 | 6.8%
14 | O=C(Cc1c[nH]c2ccccc12)OCCOC(=O)Cc1c[nH]c2ccccc12 | 1.52%
15 | NCCCC[C@@H]1NC(=O)[C@H](CCC(=O)O)NC(=O)c2cc([N+](=O)[O-])cc(I)c2NCC[C@@H](C(N)=O)NC1=O | 0.579%
16 | CC(CNc1ccc([N+](=O)[O-])c2cccnc12)Nc1c([N+](=O)[O-])cc(C(F)(F)F)cc1[N+](=O)[O-] (stereo not given) | 1.36%
17 | O=S(N1CCCCCC1)C12CC3CC(CC(C3)C1)C2 (stereo not given) | -0.132%
18 | Cc1nn(C)cc1/C=C1\CCC/C(=C\c2cn(C)nc2C)C1=O | 1.91%
19 | COc1ccc(OC)c(/C(C)=N\NC(=O)c2cc3cc(Cl)ccc3n2C)c1 | 9.04%
20 | CC1CCC(NC(=O)C2c3ccccc3C(=O)N2Cc2ccc3c(c2)OCO3)CC1 (stereo not given) | -1.41%

Row | Compound | inhibition
21 | Oc1c(Cl)cc(Cl)c(Cl)c1Cc1c(O)c(Cl)cc(Cl)c1Cl | 43.2% (active)
22 | O=C1C(=O)N(CC2COc3ccccc3O2)c2ccccc21 (stereo not given) | 6.05%
23 | CC1CC(C)(C)CC2(C1)NC(=O)N(CC(=O)Nc1nccs1)C2=O (stereo not given) | -1.2%
24 | O=C(c1ccc[nH]c1=S)N1CCN(S(=O)(=O)c2ccc(Br)cc2Cl)CC1 | -3.23%
25 | COC(=O)c1ccc(-n2cnc3ccccc32)nc1 | -0.81%
26 | O=S(=O)(c1cnccc1N1CCN(/N=C/c2ccc(Br)cc2)CC1)N1CCCCC1 | -5.35%
27 | Cc1csc(CN(C)C(=O)CC2C(=O)NCCN2CC(C)(C)C)n1 (stereo not given) | -5.7%
28 | Cc1oc2cc(Br)c(O)c(Br)c2c1C(=O)c1ccccc1 | 12.7%
29 | Cn1c(SCC(=O)c2ccccc2)ncc(C(=O)Nc2ccc(F)cc2)c1=O | -0.487%
30 | Cc1nc2ccccn2c(=O)c1NC(=O)c1cccs1 | -0.75%
31 | CCCc1[nH]nc2c1C(c1ccc(OC(=O)c3ccco3)cc1)C(C#N)=C(N)O2 (stereo not given) | 81.6% (active)
32 | CCCCC(O)(CCCC)C(=O)NN(C(=O)CCl)c1ccccc1 | 42.8% (active)
33 | O=C1N[C@H](Cc2ccccc2)C(=O)N[C@H]1Cc1cn(S(=O)(=O)c2ccccc2)c2ccccc12 | 2.29%
34 | O=c1oc2ccccc2c(NC2CCCCC2)c1NS(=O)(=O)c1ccc(Cl)cc1 | -0.796%
35 | COc1ccccc1/C=C/C(=O)NC(=S)N1CCOCC1 | 1.89%
36 | COC(=O)C(C)n1cnc2c(nnn2-c2ccc(F)cc2)c1=O (stereo not given) | -1.59%
37 | CC(=O)N1CC(=O)N(CC(=O)Nc2ccc(Br)cc2)C1=S | -3.4%
38 | CCn1c(CC(=O)Nc2ccccc2)nnc1SCC(=O)N1CCOCC1 | -3.34%
39 | CCCOc1ccc(/C=N/NC(=O)C2CC2)c(OCCC)c1 | -1.61%
40 | COc1ccc(NC(=O)c2cnc(NS(=O)(=O)c3ccccc3)nc2)cc1 | 0.334%

Row | Compound | inhibition
41 | Cc1cccc(NC(=O)NC(=S)NC(=O)c2ccccc2)c1 | 1.58%
42 | Cc1onc(-c2c(Cl)cccc2Cl)c1C(=O)c1c[nH]c(C(=O)NC2CC2)c1 | 5.76%
43 | CCOC(=O)c1c(C)[nH]c2c1-c1ccccc1C(=O)C2=O | 97.6% (active)
44 | C=CCOc1ccc(/C=C2/C(=O)ON=C2C)cc1OCC | 0.545%
45 | Cc1cc(NC(=O)CCC2COc3ccccc3O2)no1 (stereo not given) | 2.09%
46 | CCCCN1C(=O)/C(=C(/C#N)C(N)=O)c2ccccc21 | 1.79%
47 | Cc1ccc(SCc2cc(=O)[nH]c(N3CCCCC3)n2)cc1 | 1.86%
48 | CCc1ccc(C2C(C#N)=C(N)Oc3n[nH]c(CC(=O)OC)c32)cc1 (stereo not given) | 63.8% (active)
49 | O=C1Nc2cc(C(=O)N3CCC(N4CCCCC4)CC3)ccc2S/C1=C\c1ccccc1 | 1.2%
50 | CCCCCCCCCCOC(=O)Cn1c(COc2cccc(OC)c2)[n+](C)c2ccccc21 | 51.1% (active)
51 | COc1cc(C(=S)N2CCOCC2)cc(OC)c1OC(=O)c1cc([N+](=O)[O-])cc([N+](=O)[O-])c1 | -0.59%
52 | Nc1[nH]c(=S)nc2nc(-c3ccccc3)c(-c3ccccc3)nc12 | -3.24%
53 | Cc1ccc(S(=O)(=O)NC2(C(F)(F)F)NC(=O)N(CCc3ccccc3)C2=O)cc1 (stereo not given) | -2.6%
54 | Cc1cc(C)c(C)c(S(=O)(=O)N[C@@H](C)C(=O)OC(C)C(=O)NC(N)=O)c1C (stereo not given in full) | -2.04%
55 | O=S(=O)(O)Oc1c[nH]c2ccccc12 | 75% (active)
56 | CC(C)OC(=O)CN1C(=O)C(=O)c2ccccc21 | 40% (active)
57 | Cc1ccc(CC2C(=O)N(c3ccc(F)cc3)C(=O)C2C)cc1 (stereo not given) | -0.367%
58 | O=C(CCS(=O)(=O)c1ccccc1Cl)Nc1ccc(S(=O)(=O)Nc2ncccn2)cc1 | -0.502%
59 | ClC1(Cl)CC1CSc1ncn[nH]1 (stereo not given) | -0.379%
60 | Cc1ccc(C(=O)N/N=C/c2cccc3ccccc23)cn1 | 0.625%
